Experimental data taken from the supplement of paper PMC3545927.
The other results are listed elsewhere or left out. The true hit rate is not given.

Molecular target: furin, P09958
Test: furin cleavage Z-score vs untreated control; higher = more cleavage, active = 3.5 or more, inactive = 1 or less, 8 variable residues between constant flanks
How it was run: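 Furin-free reactions served as the baseline for the cleavage Z-score, which is the log read count lowess-adjusted and scaled by median absolute deviation. Counts came from released DNA, adapter-tagged by PCR and sequenced. Purified furin had cut 8-mer peptides fused to a cDNA oligonucleotide on magnetic beads during 7.5, 15 or 30 min at 1:10 enzyme:substrate.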
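Note: purified furin at 1:10 enzyme:substrate in 50 mM HEPES pH 7.5.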

furin, P09958, sequence (P09958 whole entry): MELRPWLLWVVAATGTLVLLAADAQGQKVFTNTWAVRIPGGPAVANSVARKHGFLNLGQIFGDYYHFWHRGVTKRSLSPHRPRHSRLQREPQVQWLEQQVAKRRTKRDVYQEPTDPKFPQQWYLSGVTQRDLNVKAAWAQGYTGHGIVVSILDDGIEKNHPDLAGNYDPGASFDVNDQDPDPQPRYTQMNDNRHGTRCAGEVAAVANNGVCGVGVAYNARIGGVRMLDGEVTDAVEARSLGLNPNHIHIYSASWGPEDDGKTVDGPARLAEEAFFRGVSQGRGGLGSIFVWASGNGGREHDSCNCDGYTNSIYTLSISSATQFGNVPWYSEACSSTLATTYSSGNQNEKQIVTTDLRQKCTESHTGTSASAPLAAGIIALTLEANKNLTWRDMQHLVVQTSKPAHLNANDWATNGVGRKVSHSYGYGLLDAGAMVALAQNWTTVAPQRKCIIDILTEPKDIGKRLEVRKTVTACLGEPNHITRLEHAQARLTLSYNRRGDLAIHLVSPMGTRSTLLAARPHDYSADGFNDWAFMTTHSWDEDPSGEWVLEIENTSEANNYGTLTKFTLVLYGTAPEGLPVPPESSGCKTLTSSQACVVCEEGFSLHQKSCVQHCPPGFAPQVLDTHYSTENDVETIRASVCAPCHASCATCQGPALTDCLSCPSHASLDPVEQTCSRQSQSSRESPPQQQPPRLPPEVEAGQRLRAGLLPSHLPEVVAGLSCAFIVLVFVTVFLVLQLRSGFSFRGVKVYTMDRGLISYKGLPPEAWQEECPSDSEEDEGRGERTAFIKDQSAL

Row | Sequence | furin cleavage Z-score (7.5 min) | furin cleavage Z-score (15 min) | furin cleavage Z-score (30 min)
1 | CAMEECSQWLAGNASASA [HC1748] | 1.29 | 1.35 | -0.383 (inactive)
2 | CAQEMGGNITAGNASASA [HC1278] | 0.989 (inactive) | 0.052 (inactive) | 0.798 (inactive)
3 | CAANGSGPDQAGNASASA [HC398] | -0.135 (inactive) | -1.15 (inactive) | 0.257 (inactive)
4 | CAEVCCSMSYAGNASASA [HC1992] | 0.759 (inactive) | 0.26 (inactive) | 0.528 (inactive)
5 | CARRRRSVQLAGNASASA [FS-1789] | 1.43 | 0.51 (inactive) | 2.7
6 | CARRRRCVGLAGNASASA [FS-2403] | 2.54 | 1.19 | 5.18 (active)
7 | CARRRRLVWTAGNASASA [FS-2079] | -0.712 (inactive) | 0.718 (inactive) | 2.58
8 | CARRRRDVVTAGNASASA [FS-2232] | 11.1 (active) | 11.8 (active) | 8.98 (active)
9 | CARTMRSSAGAGNASASA [FS-2831] | 0.517 (inactive) | -0.365 (inactive) | 0.495 (inactive)
10 | CAAAIGSVGLAGNASASA [HC1079] | -0.425 (inactive) | -0.896 (inactive) | -0.452 (inactive)
11 | CARTMRSVGLAGNASASA [FS-1936] | 5.41 (active) | 6.11 (active) | 5.7 (active)
12 | CARRRRAVGLAGNASASA [FS-2595] | 3.99 (active) | 4.72 (active) | 5.23 (active)
13 | CAADVVCCSMAGNASASA [HC2103] | 1.06 | 0.666 (inactive) | 0.566 (inactive)
14 | CATLVFDITKAGNASASA [HC602] | 1.27 | 0.292 (inactive) | -0.917 (inactive)
15 | CALITWGADTAGNASASA [HC652] | 0.62 (inactive) | 1.26 | -1.35 (inactive)
16 | CAQLSAPSLKAGNASASA [HC1263] | 1.12 | 0.729 (inactive) | -0.193 (inactive)
17 | CARSVRPVEFAGNASASA [FS-3100] | -0.873 (inactive) | -2.07 (inactive) | -1.68 (inactive)
18 | CARGRRSLEFAGNASASA [FS-1952] | 4.88 (active) | 7.64 (active) | 7.06 (active)
19 | CAVYRRSLGKAGNASASA [FS-2202] | -0.0765 (inactive) | -0.584 (inactive) | -0.11 (inactive)
20 | CARGRRSLGSAGNASASA [FS-1713] | 7.83 (active) | 9.89 (active) | 8.32 (active)
21 | CAMEECSAHLAGNASASA [HC1723] | 1.16 | 1.94 | 0.224 (inactive)
22 | CAANHDSPDAAGNASASA [HC1269] | -0.381 (inactive) | 0.0398 (inactive) | -1.93 (inactive)
23 | CAEVVTWTWVAGNASASA [HC147] | 0.828 (inactive) | 0.782 (inactive) | -0.799 (inactive)

Row | Sequence | furin cleavage Z-score (7.5 min) | furin cleavage Z-score (15 min) | furin cleavage Z-score (30 min)
24 | CAESRRLPRSAGNASASA [FS-1321] | 4.7 (active) | 3.1 | 2.83
25 | CANLGRLYRSAGNASASA [FS-1546] | 1.72 | 0.0213 (inactive) | 0.362 (inactive)
26 | CAAPARWPRSAGNASASA [FS-974] | 8.41 (active) | 5.86 (active) | 6.73 (active)
27 | CAKQRRLPRSAGNASASA [FS-678] | 5.31 (active) | 3.74 (active) | 3.02
28 | CAESSRLLRSAGNASASA [FS-994] | -0.56 (inactive) | -0.471 (inactive) | -0.146 (inactive)
29 | CAAPQRLPRSAGNASASA [FS-1305] | 5.56 (active) | 4.41 (active) | 3.78 (active)
30 | CAAEGWWARSAGNASASA [FS-394] | 0.0718 (inactive) | 0.063 (inactive) | -0.127 (inactive)
31 | CATPGCVPCVAGNASASA [HC272] | -0.91 (inactive) | 0.456 (inactive) | 0.199 (inactive)
32 | CAHHQRPKRYAGNASASA [FS-792] | 8.28 (active) | 9.17 (active) | 7.59 (active)
33 | CAILNRPKRYAGNASASA [FS-666] | 4.17 (active) | 4.91 (active) | 4.53 (active)
34 | CATWAQPGYPAGNASASA [HC198] | -0.244 (inactive) | 0.873 (inactive) | -0.438 (inactive)
35 | CAWWARSVGGAGNASASA [FS-2116] | 0.297 (inactive) | 0.813 (inactive) | 1.73
36 | CARNKRDTMVAGNASASA [FS-1862] | 12.3 (active) | 13.2 (active) | 10.9 (active)
37 | CARNKRFYGGAGNASASA [FS-1910] | 0.307 (inactive) | 0.312 (inactive) | 2.91
38 | CARNKKSKMDAGNASASA [FS-2497] | -0.56 (inactive) | -0.669 (inactive) | -0.939 (inactive)
39 | CARNKRSKSNAGNASASA [FS-2729] | 7.79 (active) | 9.35 (active) | 7.37 (active)
40 | CARNKRSHSGAGNASASA [FS-1758] | 5.74 (active) | 8.23 (active) | 6.55 (active)
41 | CAEVVTSTMVAGNASASA [HC2226] | 1.1 | 0.363 (inactive) | 1.25
42 | CARNKRSTQIAGNASASA [FS-1911] | 10.5 (active) | 12.3 (active) | 10.9 (active)
43 | CARNKRPTFLAGNASASA [FS-3008] | -0.0512 (inactive) | 0.819 (inactive) | -0.221 (inactive)
44 | CAFRKRSHSKAGNASASA [FS-2120] | -0.356 (inactive) | -1.2 (inactive) | -1.04 (inactive)
45 | CARNKKSIAVAGNASASA [FS-2434] | -0.82 (inactive) | 0.605 (inactive) | 1.7
46 | CARNKKQNSQAGNASASA [FS-2282] | 1.09 | -0.5 (inactive) | -0.768 (inactive)
